In PubChem BioAssay AID1159580 (chemical genetic matrix, 2015):
In all, about 5,500 compounds went through this assay and about 2,000 (36%) were called active. Inconclusive results (about 18%) are left out. Cut-off read from the data, not from the text of the source: active = normalized growth mostly below about 0.91 (no sharp cut-off); inconclusive = no clear call, values can overlap the other calls; inactive = mostly above about 0.92. The list shows a part of the results.

Experiment: chemical genetic growth profiling, strain panel (AID 1159580);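 note: tested at 20 µM; growth read once vehicle control cultures reached saturation at 30 °C; 1 = growth at the plate median or of vehicle wells; lower values mean less growth of the strain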
Settings: growth OD
[1] = S. cerevisiae deletion strains, locus YAL013W, strain DEP1, stronger effect = lower value
[2] = S. cerevisiae deletion strains, locus YGR229C, strain SMI1, stronger effect = lower value
[3] = S. cerevisiae deletion strains, locus YJR075W, strain HOC1, stronger effect = lower value
[4] = S. cerevisiae deletion strains, locus YMR263W, strain SAP30, stronger effect = lower value
[5] = S. cerevisiae deletion strains, locus YMR307W, strain GAS1, stronger effect = lower value

Measured: normalized growth

CCC(=O)c1ccc2c(c1)N(CC(C)N(C)C)c1ccccc1S2 (configuration not stated)
inactive: [1] 0.983 | S. cerevisiae deletion strains, locus YBR021W, strain FUR4, stronger effect = lower value 0.88 | S. cerevisiae deletion strains, locus YBR229C, strain ROT2, stronger effect = lower value 0.994 | S. cerevisiae deletion strains, locus YCL029C, strain bik1, stronger effect = lower value 1.02 | S. cerevisiae deletion strains, locus YDL035C, strain GPR1, stronger effect = lower value 0.979 | S. cerevisiae deletion strains, locus YDL074C, strain BRE1, stronger effect = lower value 0.95 | S. cerevisiae deletion strains, locus YDL101C, strain DUN1, stronger effect = lower value 0.986 | S. cerevisiae deletion strains, locus YDL134C, strain PPH21, stronger effect = lower value 0.96 | S. cerevisiae deletion strains, locus YDL185W, strain tfp1, stronger effect = lower value 0.995 | S. cerevisiae deletion strains, locus YDL192W, strain arf1, stronger effect = lower value 1.01 | S. cerevisiae deletion strains, locus YDR101C, strain arx1, stronger effect = lower value 1.01 | S. cerevisiae deletion strains, locus YDR162C, strain NBP2, stronger effect = lower value 0.988 | S. cerevisiae deletion strains, locus YDR318W, strain mcm21, stronger effect = lower value 0.994 | S. cerevisiae deletion strains, locus YDR388W, stronger effect = lower value 1 | S. cerevisiae deletion strains, locus YDR502C, strain sam2, stronger effect = lower value 0.986 | S. cerevisiae deletion strains, locus YEL061C, strain CIN8, stronger effect = lower value 0.998 | S. cerevisiae deletion strains, locus YER110C, stronger effect = lower value 1.02 | S. cerevisiae deletion strains, locus YER155C, strain BEM2, stronger effect = lower value 0.989 | S. cerevisiae deletion strains, locus YER167W, strain BCK2, stronger effect = lower value 0.998 | S. cerevisiae deletion strains, locus YGL078C, strain dbp3, stronger effect = lower value 1.01 | S. cerevisiae deletion strains, locus YGL086W, strain mad1, stronger effect = lower value 0.99 | S. cerevisiae deletion strains, locus YGL248W, strain PDE1, stronger effect = lower value 0.966 | S. cerevisiae deletion strains, locus YGR078C, strain PAC10, stronger effect = lower value 0.992 | S. cerevisiae deletion strains, locus YGR135W, strain pre9, stronger effect = lower value 0.97 | [2] 0.949 | S. cerevisiae deletion strains, locus YGR252W, strain gcn5, stronger effect = lower value 0.806 | S. cerevisiae deletion strains, locus YHR030C, strain SLT2, stronger effect = lower value 0.997 | S. cerevisiae deletion strains, locus YHR079C, strain IRE1 (second series), stronger effect = lower value 1.01 | S. cerevisiae deletion strains, locus YHR094C, strain hxt1, stronger effect = lower value 1.02 | S. cerevisiae deletion strains, locus YHR129C, strain ARP1, stronger effect = lower value 0.993 | S. cerevisiae deletion strains, locus YHR200W, strain rpn10, stronger effect = lower value 1 | S. cerevisiae deletion strains, locus YIL066C, strain RNR3, stronger effect = lower value 0.985 | S. cerevisiae deletion strains, locus YIL073C, strain SPO22, stronger effect = lower value 1.01 | S. cerevisiae deletion strains, locus YIL125W, strain kgd1, stronger effect = lower value 1.01 | S. cerevisiae deletion strains, locus YIR030C, strain dcg1, stronger effect = lower value 1.01 | S. cerevisiae deletion strains, locus YJL095W, strain BCK1, stronger effect = lower value 0.889 | S. cerevisiae deletion strains, locus YJL134W, strain LCB3, stronger effect = lower value 0.996 | S. cerevisiae deletion strains, locus YJL168C, strain set2, stronger effect = lower value 1 | S. cerevisiae deletion strains, locus YJL187C, strain SWE1 (second series), stronger effect = lower value 0.99 | S. cerevisiae deletion strains, locus YJR043C, strain POL32, stronger effect = lower value 0.96 | [3] 0.99 | S. cerevisiae deletion strains, locus YKL009W, strain mrt4, stronger effect = lower value 0.999 | S. cerevisiae deletion strains, locus YKL068W, stronger effect = lower value 0.999 | S. cerevisiae deletion strains, locus YKL085W, strain MDH1 (second series), stronger effect = lower value 0.999 | S. cerevisiae deletion strains, locus YKL085W, strain MDH1, stronger effect = lower value 0.999 | S. cerevisiae deletion strains, locus YKL190W, strain CNB1, stronger effect = lower value 0.99 | S. cerevisiae deletion strains, locus YKR001C, strain vps1, stronger effect = lower value 0.967 | S. cerevisiae deletion strains, locus YLR039C, strain RIC1, stronger effect = lower value 1.3 | S. cerevisiae deletion strains, locus YLR058C, strain SHM2, stronger effect = lower value 0.985 | S. cerevisiae deletion strains, locus YLR102C, strain apc9, stronger effect = lower value 1.02 | S. cerevisiae deletion strains, locus YLR262C, strain YPT6, stronger effect = lower value 1.35 | S. cerevisiae deletion strains, locus YLR268W, strain sec22, stronger effect = lower value 0.986 | S. cerevisiae deletion strains, locus YLR330W, strain CHS5, stronger effect = lower value 0.996 | S. cerevisiae deletion strains, locus YLR342W, strain FKS1 (second series), stronger effect = lower value 0.921 | S. cerevisiae deletion strains, locus YLR371W, strain rom2, stronger effect = lower value 1.03 | S. cerevisiae deletion strains, locus YLR418C, strain cdc73, stronger effect = lower value 0.9 | S. cerevisiae deletion strains, locus YML016C, strain PPZ1, stronger effect = lower value 0.994 | S. cerevisiae deletion strains, locus YML032C, strain rad52, stronger effect = lower value 0.982 | S. cerevisiae deletion strains, locus YML124C, strain tub3, stronger effect = lower value 1.01 | S. cerevisiae deletion strains, locus YMR078C, strain ctf18, stronger effect = lower value 1.01 | S. cerevisiae deletion strains, locus YMR223W, strain ubp8, stronger effect = lower value 0.963 | [4] 0.973 | [5] 1.01 | S. cerevisiae deletion strains, locus YNL067W, strain RPL9B, stronger effect = lower value 0.99 | S. cerevisiae deletion strains, locus YNL153C, strain GIM3, stronger effect = lower value 0.98 | S. cerevisiae deletion strains, locus YNL233W, strain BNI4, stronger effect = lower value 0.951 | S. cerevisiae deletion strains, locus YNL250W, strain rad50, stronger effect = lower value 1.01 | S. cerevisiae deletion strains, locus YNL271C, strain bni1, stronger effect = lower value 1.01 | S. cerevisiae deletion strains, locus YNL298W, strain CLA4, stronger effect = lower value 1.01 | S. cerevisiae deletion strains, locus YNL307C, strain MCK1, stronger effect = lower value 0.996 | S. cerevisiae deletion strains, locus YNR052C, strain pop2, stronger effect = lower value 1 | S. cerevisiae deletion strains, locus YOL006C, strain TOP1, stronger effect = lower value 0.852 | S. cerevisiae deletion strains, locus YOL012C, strain htz1 0.881 | S. cerevisiae deletion strains, locus YOL147C, strain pex11, stronger effect = lower value 1.01 | S. cerevisiae deletion strains, locus YOR061W, strain CKA2, stronger effect = lower value 0.999 | S. cerevisiae deletion strains, locus YOR069W, strain VPS5, stronger effect = lower value 0.996 | S. cerevisiae deletion strains, locus YOR136W, strain idh2, stronger effect = lower value 1 | S. cerevisiae deletion strains, locus YOR144C, strain elg1, stronger effect = lower value 1.01 | S. cerevisiae deletion strains, locus YOR184W, strain ser1, stronger effect = lower value 1.01 | S. cerevisiae deletion strains, locus YOR316C, strain cot1, stronger effect = lower value 1.02 | S. cerevisiae deletion strains, locus YPL055C, strain LGE1, stronger effect = lower value 0.949 | S. cerevisiae deletion strains, locus YPR119W, strain clb2, stronger effect = lower value 1.01 | S. cerevisiae deletion strains, locus YPR141C, strain kar3, stronger effect = lower value 1.01 | S. cerevisiae deletion strains, locus YPR163C, strain tif3, stronger effect = lower value 1 | S. cerevisiae deletion strains, locus YPR167C, strain met16, stronger effect = lower value 1.02 | S. cerevisiae deletion strains, strain wtn01, stronger effect = lower value 0.99 | S. cerevisiae strains, strain wild type, stronger effect = lower value 0.991

CCN(CC)C(C)C(=O)N1c2ccccc2Sc2ccccc21 (configuration not stated)
inactive: [1] 1 | S. cerevisiae deletion strains, locus YAL040C, strain CLN3, stronger effect = lower value 1.02 | S. cerevisiae deletion strains, locus YCL061C, strain MRC1 (second series), stronger effect = lower value 1.01 | S. cerevisiae deletion strains, locus YDR363W, strain ESC2, stronger effect = lower value 1 | S. cerevisiae deletion strains, locus YER002W, strain NOP16, stronger effect = lower value 1.02 | [2] 1.04 | [3] 1.07 | [4] 1.01 | [5] 0.999 | S. cerevisiae deletion strains, locus YNL128W, strain TEP1, stronger effect = lower value 0.997 | S. cerevisiae deletion strains, locus YNL175C, strain NOP13, stronger effect = lower value 1.04 | S. cerevisiae deletion strains, locus YNL197C, strain WHI3, stronger effect = lower value 1.03 | S. cerevisiae deletion strains, locus YNL224C, strain SQS1, stronger effect = lower value 1.02 | S. cerevisiae deletion strains, locus YOR083W, strain WHI5 (second series), stronger effect = lower value 1.02 | S. cerevisiae deletion strains, locus YPL241C, strain CIN2, stronger effect = lower value 1.01
